Tb PYK inh = blocks Trypanosoma brucei pyruvate kinase | Q57TT1 | TbPYK enzyme, Kinase-Glo Plus ATP luminescence, 45 min | Potency, µM (series often up to 76.8 µM), actives largely listed as inhibitors | 410,000 tested, 0.12% active; note: nearly all actives have a fitted effect of over 50% in size
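Activity of T. brucei pyruvate kinase was followed by Kinase-Glo Plus luminescence after the enzyme reacted 45 min at room temperature with 130 uM ADP (final) and substrate. Test compounds were added before ADP at multiple concentrations.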
LmPK inhibitor = inhibitors of Leishmania mexicana pyruvate kinase; purified LmPK, Kinase-Glo ATP luminescence, 1 h; Q27686; AID 1721; Potency, µM (highest dose often 57.5 µM), actives largely listed as inhibitors; 290,000 tested, 0.37% active
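Purified LmPK (0.1 nM) converted ADP (0.1 mM) to ATP with PEP (0.5 mM) in imidazole buffer pH 7.2 with KCl and MgCl2, 1 h at room temperature. ATP was read by Kinase-Glo luminescence; data normalized to uninhibited and no-enzyme controls.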
Shiga toxin inh = blocks Shiga toxin action in Vero cells. Vero cells, Shiga toxin protein synthesis inhibition reporter. inhibition, % at 38.7 µM. 290,000 tested, 9.2% active; in the data active = inhibition mostly above about 28%, no sharp cut-off; inactive = mostly below about 43%
Giardia FBPA inh = blocks Giardia fructose-bisphosphate aldolase activity. A8B2U2. purified Giardia FBPA. Potency, µM (highest dose often 59.6 µM), hits mostly inhibitors. 290,000 tested, 0.71% active. AID 2451; note: nearly all actives have a fitted effect of over 55% in size
Target sequence (A8B2U2 whole entry, looked up): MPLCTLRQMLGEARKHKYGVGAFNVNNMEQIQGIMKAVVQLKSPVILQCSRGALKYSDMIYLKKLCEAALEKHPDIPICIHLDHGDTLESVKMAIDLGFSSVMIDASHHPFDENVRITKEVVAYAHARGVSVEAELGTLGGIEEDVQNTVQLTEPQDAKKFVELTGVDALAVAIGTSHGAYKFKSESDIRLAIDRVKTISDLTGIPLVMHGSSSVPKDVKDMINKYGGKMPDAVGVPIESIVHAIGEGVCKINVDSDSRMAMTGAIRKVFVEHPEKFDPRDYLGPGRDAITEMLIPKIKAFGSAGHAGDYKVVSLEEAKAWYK
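40 nM FBPA preincubated 10 min at RT with compound (up to 57.5 uM final), then substrate plus GAPDH/TPI/NAD/arsenate coupling and diaphorase/resazurin added. Fluorescence read after 20 min at RT, 525/598 nm.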
Cycloheximide cs = counter-screen hit for Shiga toxin inhibitors, cycloheximide. cell reporter, cycloheximide protein synthesis inhibition counterscreen. max response, %. 300,000 tested, 12% active. AID 2314; in the data active = max response mostly above about 13%, no sharp cut-off; inactive = mostly below about 14%; note: read at 38.3 µM for the half of the compounds with a filed dose
RE007 growth inh = less growth of the S. pombe RE007 Vpr strain | S. pombe RE007 Vpr strain, BacTiter-Glo ATP luminescence, 24 h | Potency, µM (highest dose often 92.2 µM), actives largely listed as inhibitors | 360,000 tested, 0.21% active | AID 651644; active = well fitted falling curve with a large enough effect; inconclusive = small, poorly fitted or top-dose-only effect; inactive = no such curve, though single readings can be large or run the other way; note: nearly all actives have a fitted effect of over 50% in size
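Fission yeast strain RE007, carrying one chromosomally integrated HIV-1 vpr copy, was seeded at OD 0.01 in PMG+AL medium with 23 nL pinned compound. After 24 h at 30 °C and 99% humidity, viability was read by BacTiter-Glo luminescence.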
A number is an active result; . = inactive; ? = inconclusive; / = not tested or not shown; + = active, no number. Shown is part of a subset that was picked to be rich in hits. Unless noted, calls come from the whole dose curve; as a rule, active = well fitted curve in the direction sought with a large enough effect; inconclusive = small, poorly fitted or top-dose-only effect, or another doubt; inactive = no such curve, though single readings can be large; an effect the other way counts as inactive or inconclusive.

SMILES | Tb PYK inh | LmPK inhibitor | Shiga toxin inh | Giardia FBPA inh | Cycloheximide cs | RE007 growth inh
CCCc1cc(=O)n2[nH]c(-c3ccc(C)cc3)cc2n1 | . | . | 73.4 | . | 39.2 | .
CCCC(=O)n1nc(-c2ccc(C)cc2)nc1NCc1ccco1 | . | . | 76 | . | 32 | .
CCOC(=O)CNC(=O)CSc1nnc(Cn2c(=O)sc3ccccc32)n1C | . | . | . | . | 18 | .
COc1ccc2c(c1)C(=O)[C@@H](O)[C@H](c1ccc(OC)c(Br)c1)O2 | . | . | 42.8 | . | 17.9 | .
CC(=O)N1CCC(N(C(=O)Nc2ccc(C)c(C)c2)C2CCCC2)CC1 | . | . | . | . | 14 | .
O=C(CSc1ccc(-c2cccs2)nn1)Nc1cccc(F)c1 | . | / | / | / | / | /
CC(C)c1nc2sc3c(c2c(=O)[nH]1)CC(C)(C)OC3 | . | . | . | . | . | .
CSC(=S)N/N=C(\C)c1ccccc1 | . | . | 50 | . | 28 | .
COc1ccc(NC(=O)c2ccc3c(=O)n4c(nc3c2)CCCCC4)cc1 | . | . | . | / | 21.3 | .
N#Cc1nc(-c2ccc(OCc3ccccc3)cc2)oc1NCc1cccnc1 | . | . | . | . | . | .
Cc1ccc(OCC(=O)Nc2cc(C(C)(C)C)on2)cc1C | . | . | . | / | . | .
CCCOc1ccc(CNC(=O)CCC(=O)n2ncc3cc(C)ccc32)cc1 | . | . | . | . | . | .
C=CCOc1c(Br)cc(/C=N/Nc2ccc(C(=O)O)cc2)cc1OCC | . | . | + | . | 79 | .
Cc1ccc(CN2CCN(C(=O)C3CCCO3)CC2)cc1 (configuration not stated) | . | . | . | . | . | .
CCCCOc1ccc(C(=O)NNC(=O)C2C3CCC(C3)C2C(=O)O)cc1 (configuration not stated) | . | . | 71.9 | / | 39.7 | .
O=C(O)c1ccc(CSc2nnc(Cc3ccccc3)o2)cc1 | . | . | . | . | . | .
O=[N+]([O-])c1cc(S(=O)(=O)C(F)(F)F)ccc1NCC1CCCO1 (configuration not stated) | . | . | 32.4 | . | . | .
CCCc1nc2ccccc2c(=O)n1N | . | . | . | . | . | .
C#CCn1c(C)cc(C)c(S(=O)(=O)c2ccccc2)c1=O | . | . | 100 | . | 26 | .
COc1ccc(-c2noc(CN(C)C3CCOCC3)n2)cc1 | . | . | . | . | . | .
CC(C)Oc1ccc(C(=O)NC(=S)N2CCOCC2)cc1 | . | . | 45 | ? | 32 | .
N/C(=N\C(=S)Nc1ccccc1)c1ccccc1 | . | . | 99.5 | . | 40.0 | .
COc1ccc(CCNC(=O)c2csc3c2CCCCC3)c(OC)c1 | . | / | / | / | / | /
CC1=NN(C(=O)c2ccccc2)C(O)(c2ccc(Br)cc2)C1 (configuration not stated) | . | . | 67.7 | . | 43.6 | .
CCOC(=O)c1ccc([N+](=O)[O-])c(CS(=O)(=O)c2ccc(Cl)cc2)c1 | . | . | . | . | . | .
SMILES | Tb PYK inh | LmPK inhibitor | Shiga toxin inh | Giardia FBPA inh | Cycloheximide cs | RE007 growth inh
Cc1cc(-c2nnc3n2CCCCC3)c(C)n1-c1ccccc1 | . | . | 91 | . | . | .
CC1Sc2ccc(S(=O)(=O)N3CCC(C(=O)NCCc4ccccc4)CC3)cc2NC1=O (configuration not stated) | . | . | . | / | 15.2 | .
CC(C)(C)NC(=O)N1CCN(c2nc3ccc(Cl)cc3s2)CC1 | . | . | 41.6 | . | . | .
O=c1c2ccccc2cnn1-c1ccc(Br)cc1 | . | . | 64.9 | . | 56.8 | .
CCC1CCCCN1C(=O)CSc1nnc(-c2ccc(Cl)s2)o1 (configuration not stated) | . | . | 82.4 | . | 37.7 | .
O=C(Cn1nnc2ccccc21)Nc1ccc([N+](=O)[O-])cc1 | . | . | . | . | . | .
Cc1cc(C)cc(NC(=O)CSc2nnc(-c3ccccc3C)o2)c1 | . | . | . | . | 36 | .
Cc1ccc(C(=O)NC2CCN(S(=O)(=O)c3ccccc3F)CC2)cc1 | . | . | / | . | . | .
Cc1csc(NC(=O)c2ccco2)n1 | . | . | . | . | . | .
CNC(=O)/C(C#N)=C/c1ccc(-c2ccc(OC)cc2[N+](=O)[O-])o1 | . | . | 27 | . | 56 | .
CC(=O)C1=C(C)NC(SCC(=O)c2ccccc2)=C(C#N)C1CC(C)C (configuration not stated) | 32µM | . | . | . | . | .
COc1ccccc1Cn1c(CNS(=O)(=O)c2cccc([N+](=O)[O-])c2)nc2cccnc21 | . | / | / | / | / | /
O=S(=O)(CCc1ccccc1)c1nnnn1-c1ccccc1 | / | / | / | . | / | /
CCC(=O)N1CCN(c2ccc(NC(=O)c3ccc([N+](=O)[O-])o3)cc2)CC1 | . | . | 32.7 | . | 21.4 | .
c1ccc2sc(NC3=NCN(CC4CCCO4)CN3)nc2c1 (configuration not stated) | . | . | . | . | 36 | .
CC(Cc1cccs1)NC(=O)Nc1ccccc1 (configuration not stated) | . | . | 64 | . | . | .
O=[N+]([O-])c1cc(-c2ccc(/C=N/n3cnnc3)o2)ccc1Cl | . | . | . | . | . | .
CCC(C)c1ccc(S(=O)(=O)N2CCN(C(=O)c3ccc(Cl)c(S(=O)(=O)N4CCOCC4)c3)CC2)cc1 (configuration not stated) | . | / | / | / | / | .
Cc1c(Cl)c(-c2n[nH]c(=S)n2-c2ccc(F)cc2)nn1C | 4µM | ? | . | . | . | .
Fc1cccc(CN2CCN(C(=S)NCCc3ccccc3)CC2)c1 | . | . | . | . | . | .
COc1cccc(Nc2nc3cc(C)ccc3nc2NS(=O)(=O)c2ccc(Cl)cc2)c1 | . | / | / | / | / | /
CCc1cc(C(=O)NCC2CCCO2)sc1C (configuration not stated) | . | . | 43 | / | 31 | .
